Reference: PubChem BioAssay AID1159580 (chemical genetic matrix, 2015)
Values joined by “and” are separate entries in the source; they are usually repeats but may differ in a detail not shown here. Equal entries are not always repeated. In all, about 5,500 compounds went through this assay and about 2,000 (36%) were called active. Roughly 18% stayed inconclusive and do not appear here. Cut-off read from the data, not from the text of the source: active = normalized growth mostly below about 0.91 (no sharp cut-off); inconclusive = no clear call, values can overlap the other calls; inactive = mostly above about 0.92. This is one part of the list.

Assay: chemical genetic growth profiling, strain panel (AID 1159580);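 note: tested at 20 µM; growth read once vehicle control cultures reached saturation at 30 °C; 1 = growth at the plate median or of vehicle wells; lower values mean less growth of the strain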
Settings: growth OD

Measured: normalized growth

CSCCC(N)C(=O)NC(CC(C)C)C(=O)NC(Cc1ccccc1)C(=O)O (configuration not stated)
inactive: S. cerevisiae deletion strains, locus YAL013W, strain DEP1, active compounds read low 1.01 | S. cerevisiae deletion strains, locus YBR021W, strain FUR4, active compounds read low 1.02 | S. cerevisiae deletion strains, locus YBR229C, strain ROT2, active compounds read low 1.01 | S. cerevisiae deletion strains, locus YCL029C, strain bik1, active compounds read low 0.987 | S. cerevisiae deletion strains, locus YDL035C, strain GPR1, active compounds read low 1.02 | S. cerevisiae deletion strains, locus YDL074C, strain BRE1, active compounds read low 1.05 | S. cerevisiae deletion strains, locus YDL101C, strain DUN1, active compounds read low 1.02 | S. cerevisiae deletion strains, locus YDL134C, strain PPH21, active compounds read low 1.02 | S. cerevisiae deletion strains, locus YDL185W, strain tfp1, active compounds read low 1 | S. cerevisiae deletion strains, locus YDL192W, strain arf1, active compounds read low 1 | S. cerevisiae deletion strains, locus YDR101C, strain arx1, active compounds read low 0.994 | S. cerevisiae deletion strains, locus YDR150W, strain NUM1, active compounds read low 1.02 | S. cerevisiae deletion strains, locus YDR162C, strain NBP2, active compounds read low 1.02 | S. cerevisiae deletion strains, locus YDR318W, strain mcm21, active compounds read low 0.978 | S. cerevisiae deletion strains, locus YDR388W, active compounds read low 0.995 | S. cerevisiae deletion strains, locus YDR502C, strain sam2, active compounds read low 1.01 | S. cerevisiae deletion strains, locus YEL061C, strain CIN8, active compounds read low 1.01 | S. cerevisiae deletion strains, locus YER110C, active compounds read low 0.994 | S. cerevisiae deletion strains, locus YER155C, strain BEM2, active compounds read low 1.01 | S. cerevisiae deletion strains, locus YER167W, strain BCK2, active compounds read low 1.02 | S. cerevisiae deletion strains, locus YGL078C, strain dbp3, active compounds read low 0.987 | S. cerevisiae deletion strains, locus YGL086W, strain mad1, active compounds read low 0.999 | S. cerevisiae deletion strains, locus YGL248W, strain PDE1, active compounds read low 1.02 | S. cerevisiae deletion strains, locus YGR078C, strain PAC10, active compounds read low 1.03 | S. cerevisiae deletion strains, locus YGR135W, strain pre9, active compounds read low 1 | S. cerevisiae deletion strains, locus YGR229C, strain SMI1, active compounds read low 1.04 | S. cerevisiae deletion strains, locus YGR252W, strain gcn5, active compounds read low 0.956 | S. cerevisiae deletion strains, locus YHR030C, strain SLT2, active compounds read low 1 and 1.02 | S. cerevisiae deletion strains, locus YHR079C, strain IRE1 (second series), active compounds read low 0.988 | S. cerevisiae deletion strains, locus YHR079C, strain IRE1, active compounds read low 1.01 | S. cerevisiae deletion strains, locus YHR094C, strain hxt1, active compounds read low 0.996 | S. cerevisiae deletion strains, locus YHR129C, strain ARP1, active compounds read low 1.01 | S. cerevisiae deletion strains, locus YHR200W, strain rpn10, active compounds read low 0.995 | S. cerevisiae deletion strains, locus YIL066C, strain RNR3, active compounds read low 1.01 | S. cerevisiae deletion strains, locus YIL073C, strain SPO22, active compounds read low 1 | S. cerevisiae deletion strains, locus YIL125W, strain kgd1, active compounds read low 1 | S. cerevisiae deletion strains, locus YIR030C, strain dcg1, active compounds read low 0.998 | S. cerevisiae deletion strains, locus YJL095W, strain BCK1, active compounds read low 1.04 and 0.991 | S. cerevisiae deletion strains, locus YJL134W, strain LCB3, active compounds read low 1.01 | S. cerevisiae deletion strains, locus YJL168C, strain set2, active compounds read low 0.998 | S. cerevisiae deletion strains, locus YJL187C, strain SWE1 (second series), active compounds read low 1.02 | S. cerevisiae deletion strains, locus YJR043C, strain POL32, active compounds read low 1 | S. cerevisiae deletion strains, locus YJR066W, strain TOR1, active compounds read low 0.934 | S. cerevisiae deletion strains, locus YJR075W, strain HOC1, active compounds read low 1.02 | S. cerevisiae deletion strains, locus YKL009W, strain mrt4, active compounds read low 0.993 | S. cerevisiae deletion strains, locus YKL068W, active compounds read low 0.987 | S. cerevisiae deletion strains, locus YKL085W, strain MDH1 (second series), active compounds read low 1 | S. cerevisiae deletion strains, locus YKL085W, strain MDH1, active compounds read low 1 | S. cerevisiae deletion strains, locus YKL190W, strain CNB1, active compounds read low 1.01 | S. cerevisiae deletion strains, locus YKR001C, strain vps1, active compounds read low 0.995 | S. cerevisiae deletion strains, locus YLR039C, strain RIC1, active compounds read low 1.07 | S. cerevisiae deletion strains, locus YLR058C, strain SHM2, active compounds read low 1.01 | S. cerevisiae deletion strains, locus YLR102C, strain apc9, active compounds read low 0.994 | S. cerevisiae deletion strains, locus YLR113W, strain HOG1, active compounds read low 0.988 | S. cerevisiae deletion strains, locus YLR262C, strain YPT6, active compounds read low 1.04 | S. cerevisiae deletion strains, locus YLR268W, strain sec22, active compounds read low 1.01 | S. cerevisiae deletion strains, locus YLR330W, strain CHS5, active compounds read low 1.01 | S. cerevisiae deletion strains, locus YLR342W, strain FKS1 (second series), active compounds read low 1.01 | S. cerevisiae deletion strains, locus YLR371W, strain rom2, active compounds read low 1 | S. cerevisiae deletion strains, locus YLR418C, strain cdc73, active compounds read low 1 | S. cerevisiae deletion strains, locus YML016C, strain PPZ1, active compounds read low 1.01 | S. cerevisiae deletion strains, locus YML032C, strain rad52, active compounds read low 0.989 | S. cerevisiae deletion strains, locus YML124C, strain tub3, active compounds read low 0.995 | S. cerevisiae deletion strains, locus YMR078C, strain ctf18, active compounds read low 0.987 | S. cerevisiae deletion strains, locus YMR223W, strain ubp8, active compounds read low 0.995 | S. cerevisiae deletion strains, locus YMR263W, strain SAP30, active compounds read low 1.03 | S. cerevisiae deletion strains, locus YMR307W, strain GAS1, active compounds read low 0.996 | S. cerevisiae deletion strains, locus YNL067W, strain RPL9B, active compounds read low 1.03 | S. cerevisiae deletion strains, locus YNL128W, strain TEP1, active compounds read low 1.03 | S. cerevisiae deletion strains, locus YNL153C, strain GIM3, active compounds read low 1.02 | S. cerevisiae deletion strains, locus YNL183C, strain NPR1, active compounds read low 0.928 | S. cerevisiae deletion strains, locus YNL233W, strain BNI4, active compounds read low 1.02 | S. cerevisiae deletion strains, locus YNL250W, strain rad50, active compounds read low 1 | S. cerevisiae deletion strains, locus YNL271C, strain bni1, active compounds read low 0.994 | S. cerevisiae deletion strains, locus YNL298W, strain CLA4, active compounds read low 1 | S. cerevisiae deletion strains, locus YNL307C, strain MCK1, active compounds read low 0.98 | S. cerevisiae deletion strains, locus YNL322C, strain KRE1, active compounds read low 1.01 | S. cerevisiae deletion strains, locus YNR052C, strain pop2, active compounds read low 0.996 | S. cerevisiae deletion strains, locus YOL006C, strain TOP1, active compounds read low 1.11 | S. cerevisiae deletion strains, locus YOL012C, strain htz1 0.734 | S. cerevisiae deletion strains, locus YOL147C, strain pex11, active compounds read low 0.996 | S. cerevisiae deletion strains, locus YOR061W, strain CKA2, active compounds read low 1.02 | S. cerevisiae deletion strains, locus YOR069W, strain VPS5, active compounds read low 1.01 | S. cerevisiae deletion strains, locus YOR136W, strain idh2, active compounds read low 0.989 | S. cerevisiae deletion strains, locus YOR144C, strain elg1, active compounds read low 0.998 | S. cerevisiae deletion strains, locus YOR184W, strain ser1, active compounds read low 0.989 | S. cerevisiae deletion strains, locus YOR231W, strain MKK1, active compounds read low 1 | S. cerevisiae deletion strains, locus YOR316C, strain cot1, active compounds read low 0.998 | S. cerevisiae deletion strains, locus YPL055C, strain LGE1, active compounds read low 1.06 | S. cerevisiae deletion strains, locus YPL241C, strain CIN2, active compounds read low 1.01 | S. cerevisiae deletion strains, locus YPL256C, strain CLN2, active compounds read low 1.01 | S. cerevisiae deletion strains, locus YPR119W, strain clb2, active compounds read low 0.985 | S. cerevisiae deletion strains, locus YPR141C, strain kar3, active compounds read low 0.993 | S. cerevisiae deletion strains, locus YPR163C, strain tif3, active compounds read low 0.989 | S. cerevisiae deletion strains, locus YPR167C, strain met16, active compounds read low 0.993 | S. cerevisiae deletion strains, strain wtn01, active compounds read low 1.01 | S. cerevisiae strains, strain wild type, active compounds read low 1.01
